The structures appear in SMILES notation. About 79,000 compounds went through this panel and 15% of them were active in at least one assay; those are over-represented in the sample as a whole. A number with no mark means an inactive call. The source made the active and inactive calls. No stated cut-off is given here; in the data, active means growth inhibition above about 70%; inactive means the rest.

This test in a line: NCI Yeast Anticancer Drug Screen. Data for the bub3 strain (AID 167). Particulars: S. cerevisiae bub3 mutant strain, at 50.0 µM, hits give high values. The method, then: Growth inhibition of yeast strains with defined genetic alterations is measured as a screen for potential anti-cancer activity. Selected strains with alterations in DNA damage repair or cell cycle control were exposed to compounds and growth inhibition was measured relative to vehicle treated controls. The strain used in this assay is bub3
In the case of `C/C(CC(=O)Nc1cccc(Cl)c1C)=N\N=C(N)N`, the growth inhibition is -23%.

As to `C(/C=C/c1ccccc1)=C1SCCCS1`, the growth inhibition is -2.15%.

With `O=C(N/N=C\c1ccc2c(c1)OCO2)c1ccc2c(c1)OCO2`, the growth inhibition is 5.05%.

Consider `O=C1c2cc(Cl)ccc2NC(=NC2CCCC2)C2CSCN12` (stereo not given), for which the growth inhibition is -22.8%.

On to `O=C(NCCN1CCCCC1)c1cccc(I)c1`, for which the growth inhibition is 8.15%.

As to `CN1C(=O)NC(C)(C)C1=O`, the growth inhibition is -8.45%.

In the case of `OC1c2ccccc2OC2(N3CCCC3)CCCCC12` (stereo not given), the growth inhibition was -26.4%.

`CC1(c2ccccc2)CCCCC1OC(N)=O` (stereo not given): the growth inhibition was 7.2%.

As for `COC1C=C(Br)C(=O)C(C)O1` (stereo not given), the growth inhibition was 21.2%.

With `CCC(Br)C(=O)Nc1ccccc1C` (stereo not given), the growth inhibition was 20.6%.

In the case of `NNCCc1n[nH]c(=O)n1N`, the growth inhibition was 5.1%.

As for `COc1ccc(OC)c(N=Nc2c(C)nc(N)nc2C)c1`, the growth inhibition was 19.6%.

With `NNC(=O)C(=O)N/N=C1/CCCC1C(=O)CCC(=O)Nc1ccc(Cl)cc1` (stereo not given), the growth inhibition is 0.3%.

Take `COC(=O)C1C(COS(C)(=O)=O)ON2CCC(OC)(OC)C12` (stereo not given): the growth inhibition is 7.3%.

Regarding `Cc1nc(N/N=C/c2ccccc2Cl)[nH]c(=O)c1CCO`, the growth inhibition is -30.2%.

As for `Nc1ccc(S(=O)(=O)Nc2nc3ccccc3nc2Nc2ccc(S(N)(=O)=O)cc2)cc1`, the growth inhibition is -10.3%.

Take `CSc1ccc(NC(=O)Nc2cc(C)c(C)cc2C)cc1`: the growth inhibition is 14.5%.

For the molecule `O=C1CSC(=S)N1/N=C/c1ccc([N+](=O)[O-])s1`, the growth inhibition was 98.8% (active).

As to `Cc1nc2c(sc3ccccc3n2C)c2nc3c(sc4ccccc4n3C)c(C)c12`, the growth inhibition is -2.6%.

With `CCCS(=O)(=O)N1CC(C)OC(C)C1` (stereo not given), the growth inhibition is -10.7%.

As for `NNc1ccc(C(=O)O)cc1`, the growth inhibition was -2.35%.

For the molecule `CN1CCS(=O)(=O)CC1`, the growth inhibition is 1.75%.

With `COc1cccc(NCNC2Nc3ccccc3N2)c1`, the growth inhibition is 18.4%.

Turning to `Cc1ccc(S(=O)(=O)OI(O)CC(F)(F)F)cc1`, the growth inhibition was 6.5%.

Turning to `O=C(CO)C(O)C(O)C(O)CO` (stereo not given), the growth inhibition is 19.9%.

In the case of `O=C1C2C3C=CC(C2C(=O)N1CCl)C1C2C(=O)N(CCl)C(=O)C2C31` (stereo not given), the growth inhibition is 13.6%.

For the molecule `COc1ccc(CCNC(=S)NC(=O)c2ccc(Cl)c(Cl)c2)cc1OC`, the growth inhibition was 44.4%.

On to `C=C1C(=O)O[C@H]2/C=C(/C)C3=CC(=O)[C@@](C)(C[C@@H](OC(=O)/C(C)=C\C)C12)O3` (stereo not given in full), for which the growth inhibition was 77.9% (active).

Take `CC(C)=C(C)CCC(C)CC(C)O` (stereo not given): the growth inhibition is -5.9%.

Consider `CCc1cc(C(=O)NN)c2ccccc2n1`, for which the growth inhibition is -11.8%.

Consider `OCc1ccc2ccc3ccc(CO)nc3c2n1`, for which the growth inhibition is 15.4%.

On to `COc1cc(OC)c2nc3ccccc3c(NCCC[N+](C)(C)[O-])c2c1[N+](=O)[O-]`, for which the growth inhibition was -14.2%.

`COC(=O)C(=[N+]=[N-])C(=O)c1ccccc1`: the growth inhibition is -3.6%.

For `COC1=CC(O)(CC(N)=O)c2ccccc2C1=O` (stereo not given), the growth inhibition was -23.9%.

In the case of `CN(CC(=O)O)Cc1ccccc1`, the growth inhibition is 9.35%.

For `CC(C)S1=C2C(=O)CC(C)(C)CC2=Nc2ccccc21` (stereo not given), the growth inhibition was 15.8%.

For the molecule `CC(C)C(CC1CCCCC1)C(C)O` (stereo not given), the growth inhibition was -9.35%.

`CCCC(=O)c1ccc(=O)n(C)c1`: the growth inhibition is 14.4%.

`Cn1c(=O)c2[nH]c(CC3=CCCCC3)nc2n(C)c1=O`: the growth inhibition was 4.4%.

Take `CSc1nc(SC)c(Nc2cccc(C)c2)c(SC)n1`: the growth inhibition is 21.8%.

The values are drawn from PubChem BioAssay (NCI).
